This is a sample that favours compounds with a hit; in the whole collection about 4.5% have one here.
tim23-1 inh: inhibits growth of tim23-1 mutant yeast; S. cerevisiae tim23-1 growth, BacTiter-Glo luminescence, 24 h; AID 463212; inhibition, % at 20 µM; 330,000 tested, 1.3% active;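 active means growth inhibition of the mutant yeast at or above 50%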;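 further: temperature-sensitive mutant grown at 25 °C; plate controls were DMSO-treated mutant yeast for no effect and medium wells lacking yeast for full effect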
tim10-1 inh: inhibits growth of tim10-1 mutant yeast | S. cerevisiae tim10-1 ts strain growth, BacTiter-Glo, 24 h | inhibition, % at 20 µM | AID 463190 | 330,000 tested, 2.2% active;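 active means inhibition of at least 40%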;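 further: mutant grown at 25 °C; 0% = DMSO wells with yeast and 100% = wells holding no yeast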
TIM10 inh: growth inhibitors of TIM10 yeast strain. S. cerevisiae TIM10 strain growth, BacTiter-Glo luminescence, 24 h. inhibition, % at 10 µM. 330,000 tested, 1.4% active. AID 463195;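 active means inhibition of 40% or more at the single tested concentration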;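 further: wild-type TIM10 isogenic control strain grown at permissive 25 °C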
SKKanGAS inh: SKKanGAS growth inhibition | S. pyogenes SKKanGAS, kanamycin growth, BacTiter-Glo, 6 h | inhibition, % at 7.5 µM | 300,000 tested, 1.3% active;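 active means mean replicate score, as percent of positive control median, at least 50; inconclusive means mean below 50 but one replicate at or above 50; inactive means mean and every replicate below 50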;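 further: strain carries kanamycin resistance gene driven by streptokinase promoter and grows in 40 µg/ml kanamycin; loss of luminescence reflects streptokinase promoter inhibition or plain growth inhibition; 0% = median of DMSO wells and 100% = positive control at its reference dose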
PfHsp90 set2: inhibits growth of yeast expressing Plasmodium falciparum Hsp90. S. cerevisiae expressing PfHsp90, BacTiter-Glo ATP, 48 h; yeast lacking PDR1 and PDR3 efflux regulators. inhibition, % at 9.4 µM. 310,000 tested, 0.32% active. AID 504621;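 active means every replicate shows inhibition above about 80%, whatever the replicate mean, limit read from the data; inconclusive means mean inhibition reaches the set limit but some replicate falls short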;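 further: 0% = DMSO neutral controls and 100% = 20 µM radicicol positive controls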
NALP3 yeast inh: NALP3 inhibition in yeast | 330,000 tested, 0.39% active | Yeast reconstituted NLRP3/ASC/caspase-1, beta-gal luminescence, 24 h | inhibition, % at 10 µM | AID 2825;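 active means inhibition of 50% or more; inactive means inhibition below 50%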;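 further: plate controls were induced DMSO wells for no effect and uninduced yeast grown without galactose for full effect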
* = called active by the depositor; ? = inconclusive; / = no result given.

SMILES	tim23-1 inh	tim10-1 inh	TIM10 inh	SKKanGAS inh	PfHsp90 set2	NALP3 yeast inh
COc1ccc(/C=C/C(=O)NC(=S)N2CCN(c3ccccc3OC)CC2)cc1	7	14	9	59*	-11	9
O=C(O)CC/C(=N/Nc1ccc([N+](=O)[O-])cc1)C(=O)O	-29	-54	12	-16	100*	11
Cc1ccc(OCC(=O)NNC(=S)NC(=O)c2ccc(Br)o2)c(C)c1	15	18	-4	93*	-10	27
C/C(=N/Nc1ccc([N+](=O)[O-])cc1)c1c[nH]c2ccccc12	35	-2	-5	19	13	44
CCCCCC(=O)Cc1cc(O)cc2c1C(=O)Oc1cc(O)c(C(=O)O)c(CCCCC)c1O2	24	28	15	71*	/	5
CCOc1ccc(/C=N/Nc2cc(N3CCOCC3)nc(C)n2)c(O)c1	42	5	19	65*	-12	30
COc1cc(OC)cc(C(=O)NNC(=O)CN2C(=O)NC3(CCCC3)C2=O)c1	-1	-5	0	/	-43	15
COC(=O)CNC(=O)C1CC(=O)N(CCc2ccc(F)cc2)C1 (stereo not given)	-9	-5	2	-2	-10	15
O=C(CCNS(=O)(=O)c1ccccc1C(F)(F)F)NCCCN1CCOCC1	5	13	-7	/	-6	8
CCC1C/C(=C\c2cc(OC)c(OC)cc2OC)C(=O)/C(=C/c2cc(OC)c(OC)cc2OC)C1 (stereo not given)	/	/	/	38	1	/
CCc1ccc(CNc2ccc3c(c2)ncn3C(C)(C)C)cc1	22	7	14	57*	-1	22
CCOC(=O)c1ccc(NC2=CC(=O)C(=O)c3ccccc32)cc1	-35	-5	-13	70*	-16	22
O=C(Cc1cccs1)N/N=C/c1ccco1	-2	-8	1	77*	-7	22
O=S(=O)(Cc1ccc(Cl)cc1)Nc1ccc(Cl)cn1	11	1	3	6	5	25
COc1cc(-c2c(-c3ccsc3)sc3ccccc23)cc(OC)c1OC	4	4	6	/	-8	11
NC1=NC(=O)C(c2ccccc2)C(=O)N1 (stereo not given)	/	/	/	/	15	/
COc1cccc(CN2CC(C(=O)NC3CCC(O)CC3)CCC2=O)c1 (stereo not given)	2	-4	4	-3	13	-2
CC(=NNC(=S)Nc1cccc(Cl)c1)c1ccccn1	/	/	/	/	124*	/
CC1CCc2c(sc3nc(C4CC4)nc(N4CCN(C(=O)c5ccco5)CC4)c23)C1 (stereo not given)	16	19	34	58*	0	26
COc1ccc(OC)c(-c2cc(C3CCN(c4ncccc4[N+](=O)[O-])CC3)[nH]n2)c1	32	33	12	57*	-31	23
C=CCC1(CC=C)CCCN1C(=O)c1cc(COc2ccc(C)nc2)on1	28	23	15	-1	-3	14
CC1(C)Cc2ccccc2-c2c1c(=O)n(Cc1ccccc1)c1nnnn21	21	26	14	60*	/	1
N#Cc1ccc(C(=O)Nc2nnc(-c3cccs3)o2)cc1	6	10	-21	52*	-43	19
CCOc1ccc(/C=N/NC(=O)Cc2csc(Nc3cccc(C(F)(F)F)c3)n2)cc1	24	20	12	80*	-28	16
Oc1ccc(-c2c(C3=CCCCC3)sc3ccccc23)cc1	/	/	/	56*	?	/
Cc1ccc2c(c1C)-c1c(ccc(C)c1C)C(=O)C2=O	/	/	/	/	103*	/
O=C(NC(=S)Nc1cccnc1)c1cccc(Br)c1	26	19	-4	0	7	30
Cc1ccc(-c2cc(C(F)F)nc(N3CCC(C)CC3)n2)cc1	-15	6	-34	63*	/	-5
CC(=O)OCC1=C(C(=O)O)N2C(=O)C(NC(=O)C(C)Cn3nc(C)c(Cl)c3C)C2SC1 (stereo not given)	-9	21	5	101*	-4	33
Cc1cccc(NC(=O)c2nc[nH]c2C(=O)N[C@@H](CC(C)C)C(=O)OCc2ccccc2)c1	25	19	27	92*	-3	6
